The target in assay [1] is Voltage-gated inwardly rectifying potassium channel KCNH2 (Homo sapiens) (UniProt Q12809). As to the kind of experiment: NVS_IC_hKhERGCh: NovaScreen (NVS) Ion Channel Assay for human Potassium Channel ERG (KhERGCh) (AID 2283333). The method, boiled down:
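Cell-free radioligand competition binding on hERG protein extracted from CHO cells, read by filter-based scintillation counting 0.75 h after dosing. Primary screen at 25 uM in duplicate, actives followed in concentration series. Signal loss fitted versus DMSO.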

The target in assay [2] is rat Peripheral-type Benzodiazepine Receptor (PBR), Tspo (gene 24230) (UniProt P16257). Description: NVS_MP_rPBR: NovaScreen (NVS) Membrane Protein Assay for rat Peripheral-type Benzodiazepine Receptor (PBR) (AID 2283335). The method, boiled down: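 Radioligand displacement, rat kidney membrane prep, 1 h exposure, filter-based scintillation read; DMSO baseline, loss-of-signal scored. Primary screen at 25 uM in duplicate, actives followed up in concentration series.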
Sequence of rat Peripheral-type Benzodiazepine Receptor (PBR), Tspo (gene 24230) (P16257 whole entry, looked up): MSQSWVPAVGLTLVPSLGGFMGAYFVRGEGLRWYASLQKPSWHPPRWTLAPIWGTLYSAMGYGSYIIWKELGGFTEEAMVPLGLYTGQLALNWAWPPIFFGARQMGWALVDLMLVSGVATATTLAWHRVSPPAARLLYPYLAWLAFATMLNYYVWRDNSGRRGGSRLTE

Assay [3] concerns NCBI gene 100848466. Description: NVS_NR_bPR: NovaScreen (NVS) Nuclear Receptor Binding Assay for bovine Progextron Receptor (PR) (AID 2283343).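 For AC50: actives lower bound radioligand signal below DMSO meaning displacement of the label.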 The method, boiled down:
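Bovine uterine membrane preparation; radioligand displacement read by scintillation counting 18 h after dosing. Primary screen single concentration, 25 uM, in duplicate; actives followed up in concentration series. Signal loss versus DMSO baseline.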

A short description of assay [4]: NVS_IC_rCaBTZCHL: NovaScreen (NVS) Ion Channel Assay for Calcium Channel, Type L, Benzothiazepine Site (CaBTZCHL) (AID 2283337). The method, boiled down:
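Competitive displacement of a site-specific radioligand from rat cortex membranes, measured as signal loss against DMSO baseline by filter radiodetection after 1.5 h. Single-point 25 uM primary screen.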

The test system of assay [5] is guinea pig Histamine Receptor (H2), gene 100729734. Description: NVS_GPCR_gH2: NovaScreen (NVS) G Protein-Coupled Receptor Assay for guinea pig Histamine Receptor (H2) (AID 2283342). The method, boiled down:
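Radioligand displacement on guinea pig striatal membranes, 1 h after dosing, filter-based scintillation counting; loss of signal versus DMSO. Single-point screen at 25 uM in duplicate, then concentration-response up to 50 uM.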

Assay [6] addresses bovine Estrogen Receptor (ER), ESR1 (gene 407238) (UniProt P49884). As to the kind of experiment: NVS_NR_bER: NovaScreen (NVS) Nuclear Receptor Binding Assay for bovine Estrogen Receptor (ER) (AID 2283345).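 Note: actives lower the bound radioligand count which means they displace the ER ligand.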 In outline:
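Cell-free radioligand binding with receptor from bovine uterine membranes, read by scintillation counting 18 h after dosing. Loss of specific binding was scored against DMSO; primary screen at 25 uM in duplicate, actives then run as concentration series.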

For assay [7], the target named is chimpanzee Androgen Receptor (AR), AR (gene 747460) (UniProt O97775). As to the kind of experiment: NVS_NR_cAR: NovaScreen (NVS) Nuclear Receptor Binding Assay for chimpanzee Androgen Receptor (AR) (AID 2283346).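 Note: a loss of bound radioligand signal versus DMSO counts as binding.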 In outline: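 Radioligand binding to chimpanzee AR expressed in Sf9/Sf21 cells, cell-free, measured 72 h after dosing by lysate-based scintillation counting. Loss of signal vs DMSO; initial duplicate screen at 25 uM, actives retested in concentration series.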

Assay [8] has as its target Estrogen receptor (Homo sapiens) (UniProt P03372). As to the kind of experiment: OT_ER_ERaERa_1440: Odyssey Thera (OT) 24-hour HEK293T Protein-Complementation Assay for Estrogen Receptor-alpha/-alpha Homodimer (AID 2283349).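 Note: hits raise fluorescence above DMSO for agonists and antagonists alike.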 The method, boiled down: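 HEK293T cells stably expressing the human ER alpha ligand-binding domain (aa 310-547) as a homodimer PCA were dosed for 24 hours. Fluorescence intensity was read by laser scanning cytometry, and gain of signal was fitted relative to DMSO vehicle.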

Assay [9] shares this target. Description: OT_ER_ERaERa_0480: Odyssey Thera (OT) 8-hour HEK293T Protein-Complementation Assay for Estrogen Receptor-alpha/-alpha Homodimer (AID 2283351).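 Note: rise in fluorescence from reassembled reporter fragments on ERα LBD homodimer in nucleus or whole cell.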 The method, boiled down:
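Binding reporter in which dimerisation of ERα LBD (aa 310-547) fusions reconstitutes a fluorescent reporter in HEK293T cells. Compounds incubated 8 h; mean fluorescence intensity increase versus DMSO scored.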

The target of assay [10] is human Androgen Receptor (AR), AR (gene 367) (UniProt P10275). As to the kind of experiment: NVS_NR_hAR: NovaScreen (NVS) Nuclear Receptor Binding Assay for human Androgen Receptor (AR) (AID 2283332). In outline: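 LnCAP cell-free extract; radioligand displacement read by scintillation counting after 20 h. Primary screen single concentration 25 uM in duplicate, actives then run as concentration series; loss-of-signal fitted relative to DMSO baseline.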
Sequence of human Androgen Receptor (AR), AR (gene 367) (P10275 whole entry, looked up): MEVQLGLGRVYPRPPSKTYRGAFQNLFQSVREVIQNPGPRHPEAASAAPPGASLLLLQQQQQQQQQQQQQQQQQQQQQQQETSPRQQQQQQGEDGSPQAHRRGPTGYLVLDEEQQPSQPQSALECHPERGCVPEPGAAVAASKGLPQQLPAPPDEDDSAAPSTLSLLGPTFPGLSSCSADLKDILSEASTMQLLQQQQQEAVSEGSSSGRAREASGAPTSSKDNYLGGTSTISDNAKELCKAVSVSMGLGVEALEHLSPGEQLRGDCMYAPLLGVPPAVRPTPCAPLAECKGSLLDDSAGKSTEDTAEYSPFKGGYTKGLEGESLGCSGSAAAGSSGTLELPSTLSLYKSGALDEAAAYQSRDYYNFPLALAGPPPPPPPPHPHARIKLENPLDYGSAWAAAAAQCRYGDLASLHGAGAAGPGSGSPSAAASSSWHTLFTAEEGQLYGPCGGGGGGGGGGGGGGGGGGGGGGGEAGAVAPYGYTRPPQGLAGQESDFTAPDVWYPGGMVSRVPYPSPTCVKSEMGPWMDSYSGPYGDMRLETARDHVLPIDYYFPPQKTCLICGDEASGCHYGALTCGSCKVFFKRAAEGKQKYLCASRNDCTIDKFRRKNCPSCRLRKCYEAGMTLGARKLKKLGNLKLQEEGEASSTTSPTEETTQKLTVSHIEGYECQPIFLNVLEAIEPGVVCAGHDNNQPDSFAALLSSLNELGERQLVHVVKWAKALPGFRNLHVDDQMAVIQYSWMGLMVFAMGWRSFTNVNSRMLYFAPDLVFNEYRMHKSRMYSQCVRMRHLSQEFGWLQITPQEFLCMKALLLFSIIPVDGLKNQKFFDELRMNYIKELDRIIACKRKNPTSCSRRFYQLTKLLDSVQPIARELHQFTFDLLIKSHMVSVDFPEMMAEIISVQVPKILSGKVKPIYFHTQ

Assay [11] has as its target Bile acid receptor (Homo sapiens) (UniProt Q96RI1). As to the kind of experiment: NVS_NR_hFXR_Antagonist: NovaScreen (NVS) Nuclear Receptor Binding Assay for human Farnesoid X Receptor Antagonism (FXR) (AID 2283350). In outline: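 Cell-free TR-FRET ligand-binding read-out on human FXR (NR1H4) in antagonist mode, measured 1 h after dosing. Primary screen in duplicate at 25 uM, actives retested in concentration series; signal loss scored versus DMSO.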

Assay [12] addresses Androgen Receptor/SRC-1 Co-activator, AR (gene 367) (UniProt P10275). As to the kind of experiment: OT_AR_ARSRC1_0960: Odyssey Thera (OT) 16-hour HEK293T Protein-Complementation Assay for Androgen Receptor/SRC-1 Co-activator (AID 2283353).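 Note: actives raise the signal above DMSO so potency reflects increased AR and SRC-1 complex.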 The method, boiled down:
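Interaction of AR with SRC-1 was followed by YFP fragment complementation in HEK293T cells after 16 h of dosing. Gain of nuclear-over-cytoplasmic 488 nm fluorescence against DMSO controls defined activity.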

The target in assay [13] is Estrogen receptor (Homo sapiens) (UniProt P03372). Description: NVS_NR_hER: NovaScreen (NVS) Nuclear Receptor Binding Assay for human Estrogen Receptor (ER) (AID 2283348). In outline: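 Radioligand competitive displacement binding to estrogen receptor from MCF7 extract, cell-free; 18 h after dosing, scintillation read-out. Primary screen in duplicate at 25 uM; actives followed up in concentration series; loss of signal vs DMSO.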
Sequence of Estrogen receptor (Homo sapiens) (P03372 whole entry, looked up, the tested form may be a part): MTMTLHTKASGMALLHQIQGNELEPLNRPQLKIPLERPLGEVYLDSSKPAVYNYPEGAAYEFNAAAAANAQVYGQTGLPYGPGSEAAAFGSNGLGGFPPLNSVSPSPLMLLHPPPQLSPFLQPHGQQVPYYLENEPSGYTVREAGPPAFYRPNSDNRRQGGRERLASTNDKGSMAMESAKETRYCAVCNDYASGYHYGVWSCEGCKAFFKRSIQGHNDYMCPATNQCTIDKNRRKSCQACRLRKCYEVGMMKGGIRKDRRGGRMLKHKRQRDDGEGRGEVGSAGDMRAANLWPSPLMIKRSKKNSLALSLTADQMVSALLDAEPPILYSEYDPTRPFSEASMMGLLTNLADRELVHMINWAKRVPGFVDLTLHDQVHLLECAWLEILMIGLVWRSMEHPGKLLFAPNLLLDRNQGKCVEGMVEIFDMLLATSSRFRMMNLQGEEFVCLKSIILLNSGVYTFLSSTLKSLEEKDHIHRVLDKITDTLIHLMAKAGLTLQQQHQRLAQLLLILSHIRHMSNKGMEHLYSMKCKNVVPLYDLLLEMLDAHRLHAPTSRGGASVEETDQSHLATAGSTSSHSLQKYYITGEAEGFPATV

Assay [14] addresses Estrogen receptor (Homo sapiens) + Estrogen receptor beta (Homo sapiens) (UniProt P03372+Q92731). As to the kind of experiment: OT_ER_ERaERb_0480: Odyssey Thera (OT) 8-hour HEK293T Protein-Complementation Assay for Estrogen Receptor-alpha/-beta Heterodimer (AID 2283352). The method, boiled down:
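Fluorescence intensity readout from a protein-fragment complementation reporter in HEK293T; ER-alpha/ER-beta LBD heterodimer. Dosing 8 h. Gain-of-signal fit relative to DMSO negative control; laser scanning cytometry of whole-well cell population.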

For assay [15], the target named is Androgen Receptor/SRC-1 Co-activator, AR (gene 367) (UniProt P10275). Description: OT_AR_ARSRC1_0480: Odyssey Thera (OT) 8-hour HEK293T Protein-Complementation Assay for Androgen Receptor/SRC-1 Co-activator (AID 2283354).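 Note: hits raise the complementation signal above DMSO so AC50 marks enhancers.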 The method, boiled down:
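HEK293T cells stably expressing AR and SRC-1 fused to Venus YFP fragments, imaged 8 h after dosing. Complementation fluorescence scored as nuclear/cytoplasmic ratio at 488 nm in at least 400 cells per image; gain fitted versus DMSO.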

The target in assay [16] is rat Glutamate, MK-801 Agonist Site (GluNMDA_MK801), Grin1 (gene 24408) (UniProt P35439). As to the kind of experiment: NVS_LGIC_rGluNMDA_MK801_Agonist: NovaScreen (NVS) Ligand-Gated Ion Channel Assay for rat Glutamate, MK-801 Agonist Site (GluNMDA_MK801) (AID 2283340). In outline: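 Radioligand binding at MK-801 site in rat forebrain membranes, 1.5 h incubation, filter-based scintillation counting. Initially 25 uM in duplicate; actives then run in concentration-response up to 50 uM, fitted for gain of signal versus DMSO.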

Assay [17] has as its target Small conductance calcium-activated potassium channel protein 1 (Rattus norvegicus) (UniProt P70606). Description: NVS_IC_rKCaCh: NovaScreen (NVS) Ion Channel Assay for rat Potassium Channel, Ca2+ Act., VI (KCaCh) (AID 2283336). In outline: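 Radioligand binding to rat forebrain membranes, cell-free, read 1 hour after dosing by filter-based scintillation counting. Compounds first run in duplicate at 25 uM, actives then in concentration series; loss of signal vs DMSO indicates displacement.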

For assay [18], the target named is rat Gamma-Aminobutyric Acid Type A Receptor BDZ, alpha 6 site (GABARa6), Gabra6 (gene 29708) (UniProt P30191). Description: NVS_LGIC_rGABARa6: NovaScreen (NVS) Ligand-Gated Ion Channel Assay for rat Gamma-Aminobutyric Acid Type A Receptor BDZ, alpha 6 site (GABARa6) (AID 2283339). In outline: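 Rat cerebellar membranes; radioligand binding, filtration and scintillation counting, read 1 h after dosing. Single-concentration duplicate screen at 25 uM, then concentration-response up to 50 uM for actives; loss of signal fitted versus DMSO baseline.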

The structures appear in SMILES notation. Inconclusive results are not listed. Active and inactive are the calls of the source. Rule for the calls: active = hit-call score of the fitted dose curve at least 0.9, where 1 is the maximum; inconclusive = response in the unintended direction; inactive = score below 0.9.

Broadly, the AC50 is the concentration giving half of the maximal activity seen.

Sequence of Androgen Receptor/SRC-1 Co-activator, AR (gene 367) (P10275 whole entry, looked up, the tested form may be a part): as the sequence (P10275 whole entry, looked up) above
Sequence of Voltage-gated inwardly rectifying potassium channel KCNH2 (Homo sapiens) (Q12809 whole entry, looked up): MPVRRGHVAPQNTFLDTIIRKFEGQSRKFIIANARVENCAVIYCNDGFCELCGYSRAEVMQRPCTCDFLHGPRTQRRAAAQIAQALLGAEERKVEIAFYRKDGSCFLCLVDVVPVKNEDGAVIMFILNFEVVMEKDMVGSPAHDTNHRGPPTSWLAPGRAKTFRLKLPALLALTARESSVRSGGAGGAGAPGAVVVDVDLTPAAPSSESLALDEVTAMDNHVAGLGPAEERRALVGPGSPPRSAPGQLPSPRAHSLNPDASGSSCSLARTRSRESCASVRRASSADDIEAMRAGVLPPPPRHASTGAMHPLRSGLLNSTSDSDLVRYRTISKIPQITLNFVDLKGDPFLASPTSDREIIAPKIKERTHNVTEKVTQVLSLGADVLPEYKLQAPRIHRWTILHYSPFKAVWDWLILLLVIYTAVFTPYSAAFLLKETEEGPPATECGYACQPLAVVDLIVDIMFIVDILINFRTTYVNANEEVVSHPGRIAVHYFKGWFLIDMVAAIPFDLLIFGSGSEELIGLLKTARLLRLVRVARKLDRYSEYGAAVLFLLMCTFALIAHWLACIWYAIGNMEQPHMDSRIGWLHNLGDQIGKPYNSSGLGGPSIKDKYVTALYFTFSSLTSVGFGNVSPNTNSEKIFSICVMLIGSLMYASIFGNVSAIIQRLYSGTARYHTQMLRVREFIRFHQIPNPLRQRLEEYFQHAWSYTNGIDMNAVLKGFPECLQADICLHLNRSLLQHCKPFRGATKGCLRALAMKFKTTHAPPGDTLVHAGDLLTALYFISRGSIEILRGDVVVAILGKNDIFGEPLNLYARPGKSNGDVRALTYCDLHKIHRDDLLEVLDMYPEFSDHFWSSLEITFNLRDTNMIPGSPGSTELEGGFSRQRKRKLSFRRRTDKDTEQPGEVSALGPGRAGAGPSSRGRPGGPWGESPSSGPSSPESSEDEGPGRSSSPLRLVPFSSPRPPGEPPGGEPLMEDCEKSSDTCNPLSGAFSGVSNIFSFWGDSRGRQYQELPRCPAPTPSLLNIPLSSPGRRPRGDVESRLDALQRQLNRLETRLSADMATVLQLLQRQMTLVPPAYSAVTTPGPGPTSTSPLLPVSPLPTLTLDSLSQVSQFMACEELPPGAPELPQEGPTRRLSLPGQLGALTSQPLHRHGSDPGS
Sequence of Bile acid receptor (Homo sapiens) (Q96RI1 whole entry, looked up): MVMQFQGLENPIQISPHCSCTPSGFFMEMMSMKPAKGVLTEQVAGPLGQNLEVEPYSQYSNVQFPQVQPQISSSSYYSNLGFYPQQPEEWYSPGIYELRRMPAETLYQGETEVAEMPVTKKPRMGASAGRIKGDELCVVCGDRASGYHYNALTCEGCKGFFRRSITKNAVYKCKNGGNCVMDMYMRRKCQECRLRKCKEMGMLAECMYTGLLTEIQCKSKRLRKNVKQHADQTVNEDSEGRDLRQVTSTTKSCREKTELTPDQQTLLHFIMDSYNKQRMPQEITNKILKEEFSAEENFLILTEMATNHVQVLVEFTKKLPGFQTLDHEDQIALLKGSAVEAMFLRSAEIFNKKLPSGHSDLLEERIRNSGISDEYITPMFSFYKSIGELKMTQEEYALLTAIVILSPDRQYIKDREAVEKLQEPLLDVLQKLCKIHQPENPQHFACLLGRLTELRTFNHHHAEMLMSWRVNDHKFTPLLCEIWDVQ
Sequence of bovine Estrogen Receptor (ER), ESR1 (gene 407238) (P49884 whole entry, looked up): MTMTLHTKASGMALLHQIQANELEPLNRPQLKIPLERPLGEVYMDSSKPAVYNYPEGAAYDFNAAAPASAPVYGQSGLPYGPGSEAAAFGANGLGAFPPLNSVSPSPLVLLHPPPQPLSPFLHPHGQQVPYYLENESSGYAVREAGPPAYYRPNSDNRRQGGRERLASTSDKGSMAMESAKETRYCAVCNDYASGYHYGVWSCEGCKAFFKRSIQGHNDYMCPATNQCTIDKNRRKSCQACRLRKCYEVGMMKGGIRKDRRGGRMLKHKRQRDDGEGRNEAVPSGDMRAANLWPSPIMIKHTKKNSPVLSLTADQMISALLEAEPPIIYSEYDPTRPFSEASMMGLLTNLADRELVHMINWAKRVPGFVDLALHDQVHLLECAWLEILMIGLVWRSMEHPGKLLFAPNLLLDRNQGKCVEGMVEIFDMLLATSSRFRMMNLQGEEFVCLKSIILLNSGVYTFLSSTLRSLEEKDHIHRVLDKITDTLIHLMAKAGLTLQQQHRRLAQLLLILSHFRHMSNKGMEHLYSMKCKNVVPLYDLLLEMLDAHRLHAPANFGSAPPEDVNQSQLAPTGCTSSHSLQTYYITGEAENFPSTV

On to `CCCCSP(=O)(SCCCC)SCCCC`, for which, in assay [1], the compound was called inactive. Further, the AC50 in [2] is 3.75 µM (active).
Turning to `CCOP(=S)(OCC)SCCSCC`, the AC50 is 17.9 µM (active) in assay [2] and 25 µM (active) in assay [3].
In the case of `C#CC(C)(C)NC(=O)c1cc(Cl)cc(Cl)c1`, the AC50 in assay [2] was 0.19 µM (active). In assay [3], the call was inactive.
On to `CC[C@H](C)[C@H]1O[C@]2(C=C[C@@H]1C)C[C@@H]1C[C@@H](C/C=C(\C)[C@@H](O[C@H]3C[C@H](OC)[C@@H](O[C@H]4C[C@H](OC)[C@@H](NC)[C@H](C)O4)[C@H](C)O3)[C@@H](C)/C=C/C=C3\CO[C@@H]4[C@H](O)C(C)=C[C@@H](C(=O)O1)[C@]34O)O2`, for which the AC50 in [1] is 0.00229 µM (active); in assay [4], 10 µM (active); in assay [5], 26.4 µM (active); in assay [7], 6.02 µM (active). The outcome in assay [6], in [8] and in assay [9] was inactive.
In the case of `CCCSP(=O)(OCC)SCCC`, the outcome in [10], in assay [3], in assay [11] and in assay [12] was inactive. The AC50 in assay [2] is 11.5 µM (active).
`O=[N+]([O-])c1cc(C(F)(F)F)c(Cl)c([N+](=O)[O-])c1Nc1ncc(C(F)(F)F)cc1Cl`: the call in assay [1] and in [8] was inactive.
On to `CNC(=O)ON=C(SC)C(=O)N(C)C`, for which the call in assay [2], in assay [3], in assay [6], in [13], in assay [8] and in assay [9] was inactive. Also, the outcome in assay [14], in [12] and in [15] was inactive.
Consider `CON=C(C(=O)OC)c1ccccc1CON=C(C)c1cccc(C(F)(F)F)c1`, for which the AC50 in assay [2] is 0.612 µM (active).
Take `CCc1cccc(C)c1N(C(=O)CCl)C(C)COC` (configuration not stated): the AC50 in assay [2] was 8.9 µM (active). Further, the call in assay [16] and in assay [3] was inactive.
Take `CN(C)C(=O)Nc1cccc(C(F)(F)F)c1`: in assay [2], the AC50 is 10.8 µM (active). In addition, the outcome in assay [17] and in assay [18] was inactive.
Regarding `C=C(C)[C@H]1Cc2c(ccc3c2O[C@@H]2COc4cc(OC)c(OC)cc4[C@@H]2C3=O)O1`, the result in assay [10], in assay [3] and in assay [11] was inactive. The AC50 is 4.23 µM (active) in [2], 0.088 µM (active) in [12] and 0.973 µM (active) in assay [15].

Values taken from PubChem BioAssay (EPA / NIEHS).
